LANA DNA inh: inhibitors of KSHV C-LANA binding to DNA, primary screen, biochemical, fluorescence polarization, FAM-LBS DNA, MBP-C-LANA, single point; inhibition, % at 9 µM; 340,000 compounds, 0.078% hits;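 active means highest replicate inhibition at or above 60% at 9 µM, even if other replicates fall short; inactive means all replicates below 60% inhibition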
Keap1-Nrf2 PPI: Keap1-Nrf2 protein-protein interaction inhibitors, primary screen, biochemical, fluorescence polarization, single point; 340,000 compounds, 0.15% hits; Keap1 Kelch-Nrf2 peptide fluorescence polarization, 1536-well; inhibition, % at 9.4 µM; AID 504523, 2011; in the data active means inhibition above about 12%; inconclusive means no clear call, values can overlap the other calls; inactive means below about 7.3%;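 further: human Keap1 Kelch domain with fluorescein labeled Nrf2 9mer peptide probe; higher means more block of Keap1 binding to Nrf2 peptide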
MEX-5 binding: MEX-5 zinc finger RNA-binding disruptors – biochemical, C. elegans, fluorescence polarization, MLPCN library, primary screen; Zinc finger protein mex-5 (Caenorhabditis elegans), Q9XUB2; MEX-5/FITC-TCR2 RNA binding; stronger effect = lower value; activity score (negative = inhibition of binding), % at 10 µM; 300,000 compounds, 0.38% hits;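 active means inhibition past about -25% in most replicates, and total fluorescence under double the plate's negative control median, limit read from the data; inconclusive means replicates evenly split on the limit, or fluorescence at least double controls; inactive means too little inhibition in most replicates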
Target sequence (Q9XUB2 whole entry, looked up): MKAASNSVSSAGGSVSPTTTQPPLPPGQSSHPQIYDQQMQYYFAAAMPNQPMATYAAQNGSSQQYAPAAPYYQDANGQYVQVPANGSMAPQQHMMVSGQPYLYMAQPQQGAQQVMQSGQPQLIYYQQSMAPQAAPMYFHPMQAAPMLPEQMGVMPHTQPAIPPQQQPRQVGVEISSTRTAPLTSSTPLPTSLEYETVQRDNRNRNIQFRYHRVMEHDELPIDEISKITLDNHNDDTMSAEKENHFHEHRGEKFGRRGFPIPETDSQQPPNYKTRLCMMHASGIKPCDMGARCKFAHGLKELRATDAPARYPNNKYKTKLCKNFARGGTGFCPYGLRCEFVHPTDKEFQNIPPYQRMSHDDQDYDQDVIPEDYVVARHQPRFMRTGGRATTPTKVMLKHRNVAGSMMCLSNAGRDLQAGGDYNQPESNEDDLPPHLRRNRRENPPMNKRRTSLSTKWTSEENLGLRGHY
Bcl-xL primary: inhibitors of human Bcl-xL, primary screen, biochemical, fluorescence polarization, HTS; 320,000 compounds, 0.7% hits; AID 2129, 2009; inhibition, % at 10.9 µM; Bcl-2-like protein 1 (Homo sapiens), Q07817; GST-Bcl-xL / FITC-Bim BH3 peptide fluorescence polarization;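 active means inhibition above the mean of all tested compounds plus 3 SD, cutoff set per campaign, cut at about 30% in these data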;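 further: inhibitors lower millipolarization by displacing the labeled peptide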
Target sequence (Q07817 whole entry, looked up): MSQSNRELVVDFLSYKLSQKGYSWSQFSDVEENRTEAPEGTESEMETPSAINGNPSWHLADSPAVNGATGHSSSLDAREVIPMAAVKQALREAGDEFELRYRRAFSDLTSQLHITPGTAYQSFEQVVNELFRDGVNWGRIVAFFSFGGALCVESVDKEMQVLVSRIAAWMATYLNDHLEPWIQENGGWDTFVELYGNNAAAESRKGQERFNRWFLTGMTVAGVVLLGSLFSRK
E coli Lon inh: inhibitors of E. coli Lon protease, primary screen, biochemical, fluorescence polarization; inhibition, % at 7.94 µM; purified E. coli Lon protease; 360,000 compounds, 0.42% hits; AID 602123, 2011; in the data active means inhibition above about 13%, passing the limit was not always enough
GLD-1 RNA inh: GLD-1/TGE RNA complex disruptors, primary screen, biochemical, fluorescence polarization | Female germline-specific tumor suppressor gld-1 (Caenorhabditis elegans), Q17339 | inhibition, % at 5.96 µM | purified GLD-1 + fluorescein TGE RNA | 320,000 compounds, 0.44% hits;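 active means percent inhibition above a per-plate cutoff, the plate mean of test compounds plus 3 SD, cut at about 30% in these data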
Of the large screens only hits and unclear results are named; the others gave an inactive call. In the library only some 1.2% were active in any assay of this set; here they are far more common.

COc1ccc(NC(=O)c2cc(C3CCCCN3S(C)(=O)=O)on2)c(C)c1 (stereo not given)	none (no result: LANA DNA inh, Keap1-Nrf2 PPI, MEX-5 binding, Bcl-xL primary, GLD-1 RNA inh)
O=C1NC2=C(C(=O)CCC2)C(c2ccccc2Cl)N1 (stereo not given)	none
CC(=O)c1ccc2c3c(cccc13)C(=O)N(c1c(C)nn(C)c1C)C2=O	none (no result: MEX-5 binding)
Cc1ccc(S(=O)(=O)OCC(=O)Nc2ccc(C(=O)O)c(O)c2)cc1	LANA DNA inh 62 (no result: MEX-5 binding, Bcl-xL primary, GLD-1 RNA inh)
CCN(CC(=O)N1CCCC1)S(=O)(=O)c1cc(C)ccc1OC	none
Cc1cc(S(=O)(=O)NC2CCN(Cc3ccccc3)CC2)c(C)cc1Cl	LANA DNA inh 82
O=C(CSc1nnc(Cc2cc(=O)[nH]c(=O)[nH]2)n1-c1ccc(F)cc1)NC1CCCC1	E coli Lon inh 16
O=S(=O)(c1ccc2c(c1)CCCN2)N1CCCC1	none (no result: MEX-5 binding)
Nc1ncnc2c1ncn2-c1ccccc1Cl	none (no result: MEX-5 binding, Bcl-xL primary, GLD-1 RNA inh)
O=S(=O)(Nc1ccc(S(=O)(=O)Nc2ncccn2)cc1)c1ccccc1	none
O=C(C[C@@H]1C/C=C\CC[C@H](Cc2ccc(F)cc2)C(=O)OC[C@@H]2CCCN2C1=O)N[C@H](CO)Cc1ccccc1	none (no result: MEX-5 binding, Bcl-xL primary)
CCC1CCc2sc(C(=O)OCC(=O)N(CCOC)c3c(N)n(Cc4ccccc4)c(=O)[nH]c3=O)cc2C1 (stereo not given)	none
COc1ccc(C)cc1NCc1cc(=O)oc2cc(-c3ccccc3)c(O)cc12	none
CCC(=O)N1CCC1(C)C(=O)Nc1ncc(C)s1 (stereo not given)	none (no result: LANA DNA inh, Keap1-Nrf2 PPI, MEX-5 binding, Bcl-xL primary, GLD-1 RNA inh)
N#C/C(=C/c1ccco1)C(N)=S	Bcl-xL primary 35
O=C(O)C(=O)/C(=C\c1cccc2ccccc12)c1ccc2ccccc2n1	MEX-5 binding -40
CC(=O)c1ccc(N=Nc2c(C)[nH][nH]c2=O)cc1	none (no result: MEX-5 binding)
CCN(CC)S(=O)(=O)c1ccc(N2CCOCC2)c(NC(=O)c2ccccc2)c1	none
Cc1cc(C)cc(C(=O)N(Cc2ccco2)c2c(N)n(Cc3ccccc3)c(=O)[nH]c2=O)c1	none (no result: MEX-5 binding)
O=C(NNC(=O)c1ccccc1[N+](=O)[O-])c1csc(N2CCOCC2)n1	MEX-5 binding -42
O=C(O)CSc1c2c(nc3cc(C(=O)N4CCOCC4)ccc13)CCCC2	Bcl-xL primary 37
CC(Cn1cncn1)C(=O)N1CCN(S(=O)(=O)c2ccc(Cl)cc2)CC1 (stereo not given)	none
CCOCCC(=O)Nc1ccc2c(c1)c(=O)n(C)n2CC=C(C)C	none (no result: LANA DNA inh, Keap1-Nrf2 PPI, MEX-5 binding, Bcl-xL primary, GLD-1 RNA inh)
Cc1ccc(C2(C)NC(=O)N(CC(=O)N3CCN(C(=O)c4cccs4)CC3)C2=O)cc1 (stereo not given)	none (no result: MEX-5 binding)
CC(C)c1ccc(NC(=O)NC2(C(=O)NCc3cccnc3)CCCCC2)cc1	none
Cc1cc(Nc2ccc(O)cc2)ccc1N	Bcl-xL primary 35.6 (no result: LANA DNA inh, Keap1-Nrf2 PPI, MEX-5 binding, E coli Lon inh)
O=C(O)C(Cc1ccccc1)N1C(=O)/C(=C/C=C/c2ccco2)SC1=S (stereo not given)	LANA DNA inh 105.7, Keap1-Nrf2 PPI 25.8 (no result: Bcl-xL primary, GLD-1 RNA inh)
CC[C@H](C)[C@H](NS(=O)(=O)c1ccc(C)cc1)C(=O)N1CCC(C(=O)N[C@H](C(=O)O)C(C)C)CC1	Bcl-xL primary 40.8
Cc1cc(O)c(CN(C)C)c2c1C(=O)/C(=C/c1ccco1)O2	MEX-5 binding -37, Bcl-xL primary 62
CSc1ccc(CN2CCC2(C)C(=O)Nc2cccc(NS(C)(=O)=O)c2)cc1 (stereo not given)	none (no result: LANA DNA inh, Keap1-Nrf2 PPI, MEX-5 binding, Bcl-xL primary, GLD-1 RNA inh)
O=C(NC1CC1)c1cccc2c1C(=O)c1ccc(N3CCC(Cc4ccccc4)CC3)cc1S2(=O)=O	GLD-1 RNA inh 45 (no result: MEX-5 binding, Bcl-xL primary)
CN(CC(=O)Nc1ccccc1Cl)C1CCS(=O)(=O)C1 (stereo not given)	Bcl-xL primary 36.1 (no result: MEX-5 binding)
O=C(NCc1ccco1)c1cnn2c1NC(c1ccccc1)CC2C(F)(F)F (stereo not given)	none
O=C1c2ccccc2C(=O)N1CCN1CCCCC1	none
COCCN1C(=O)CCC1(C)C(=O)NC(C)(C)C (stereo not given)	none (no result: LANA DNA inh, Keap1-Nrf2 PPI, MEX-5 binding, Bcl-xL primary, GLD-1 RNA inh)
Cc1ccc(N2C3=C(C(=O)CC(C)(C)C3)C(c3cn(C)nc3C)C3=C2CC(C)(C)CC3=O)cc1	Bcl-xL primary 93, E coli Lon inh 80, GLD-1 RNA inh 88
CCOC(=O)N1CC=C2C(C#N)=C(N)C(C#N)(C#N)[C@H](c3ccc(OC(C)C)c(OCC)c3)[C@H]2C1	none
O=[N+]([O-])c1ccc2[nH]c(O)c(N=Nc3ccc(F)cc3)c2c1	none
Cc1nc2c3ccccc3nc(NNC(=O)CCC(=O)NCCN3CCN(c4ccccc4)CC3)n2n1	none
COc1cccc2c1NC(C(=O)O)C1CC=CC21 (stereo not given)	MEX-5 binding -76, Bcl-xL primary 79
COc1ccc(C(=O)C(C)[n+]2ccc(C)c3ccccc32)cc1[N+](=O)[O-] (stereo not given)	Bcl-xL primary 34
CC1CC1C(=O)N1CCN(S(=O)(=O)c2cc(C(F)(F)F)cc(C(F)(F)F)c2)CC1 (stereo not given)	none (no result: MEX-5 binding)
Nc1ccn([C@@H]2O[C@H](C(=O)N3CCN(c4ccc(Cl)cn4)CC3)[C@@H](O)[C@H]2O)c(=O)n1	none (no result: LANA DNA inh, Keap1-Nrf2 PPI, MEX-5 binding, Bcl-xL primary, GLD-1 RNA inh)
C/C=C/C=C/[C@H]1Cc2cc(O)cc(O)c2O1	Bcl-xL primary 60, GLD-1 RNA inh 88 (no result: LANA DNA inh, Keap1-Nrf2 PPI, E coli Lon inh)
C=CCN1C=CC(=O)CC1	Bcl-xL primary 164, GLD-1 RNA inh 87
COc1ccc(C2NC3=C(CCC3)C3(C#N)C(OC)(OC)N=C(N)C23C#N)cc1 (stereo not given)	Bcl-xL primary 31
CCOC(=O)C1=C(O)/C(=C/N(C)C)N=C1C	MEX-5 binding inconclusive, Bcl-xL primary 35.6
Cc1[nH][nH]c(=O)c1N=Nc1ccc(S(N)(=O)=O)cc1	MEX-5 binding -59 (no result: LANA DNA inh, Keap1-Nrf2 PPI)
NC(=O)CSc1ccc(S(=O)(=O)N2CCOCC2)cn1	Bcl-xL primary 38 (no result: MEX-5 binding)
COc1ccc(N2C3=C(CC4=C2CCCC4=O)C(=O)CCC3)cc1	Bcl-xL primary 75
CCOC(=O)c1cc(C#N)c(SCC(=O)c2cc(C#N)c(SC)nc2C)[nH]c1=O	Bcl-xL primary 102.9, GLD-1 RNA inh 76.9
c1coc(-c2nc(-c3ccco3)c(-c3ccco3)nc2-c2ccco2)c1	Bcl-xL primary 80, E coli Lon inh 17
CC(=O)c1c(C)c(C)c2n1CCn1c(C)ccc1-2	Bcl-xL primary 35.7
CCN(CC)c1ccc(C=Nc2ccc(OC)c(S(=O)(=O)N3CCOCC3)c2)c(O)c1	none (no result: MEX-5 binding)
O=C(Nc1ccc(-c2ccc(N3CCCCC3)nn2)cc1)c1ccco1	none
O=C(NCc1ccc(F)cc1)c1cccc2c1C(=O)c1ccc(N3CCC(Cc4ccccc4)CC3)cc1S2(=O)=O	GLD-1 RNA inh 168 (no result: MEX-5 binding, Bcl-xL primary)
COc1ccc(-c2csc(NC(=O)CSc3nc(C)nc4sc(C(=O)O)c(C)c34)n2)cc1	LANA DNA inh 102.7
O=C(Cc1cccc(NC(=O)C2CCCN(C(=O)CCc3ccccc3)C2)c1)Nc1cccc(C(=O)N2CCCC2)c1 (stereo not given)	none (no result: MEX-5 binding)
CN(C)c1ccc(N/C=C/C(=O)C(C)(C)C)cc1	Bcl-xL primary 31.5
CC(=O)Nc1ccc(-c2ccnc3c2CC(C)(C(=O)NCC2CC2)O3)cc1 (stereo not given)	none (no result: LANA DNA inh, Keap1-Nrf2 PPI, MEX-5 binding, Bcl-xL primary, GLD-1 RNA inh)
